TrxR1 inh = inhibitors of rat thioredoxin reductase 1; recombinant rTrxR1, NADPH fluorescence consumption, selenite substrate; Potency, µM (highest dose often 114 µM), for the others: at the highest dose activity change, negative = inhibition, usual class: inhibitors; 1% of 390,000 active; AID 588453; also: nearly all actives have a fitted effect of over 65% in size
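Rat TrxR1 (90 nM in the dispensed reagent) was pre-reduced with 400 uM NADPH for 5 min at room temperature, then incubated with compound for 15 min. After 400 uM selenite was added, NADPH fluorescence (Ex 340/Em 450 nm) was followed for 8 min.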
TrxR1 substrate = is turned over as a substrate by rat TrxR1. O89049. purified TrxR1 substrate turnover, NADPH consumption readout. Potency, µM (doses to about 114 µM), for the others: at the top dose activity change, negative = substrate turnover. 0.01% of 390,000 active; also: nearly all actives have a fitted effect of over 50% in size
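Rat TrxR1, dispensed at 90 nM, was prereduced with 400 uM NADPH (final) for 5 min at ~22 deg C, then incubated with compound 15 min before 400 uM selenite. A first-read NADPH fluorescence drop versus no-compound background flagged substrates.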
IDH1 R132H inh = blocks human mutant IDH1 R132H enzyme | 0.093% of 390,000 active | IDH1-R132H enzyme, NADPH consumption, diaphorase/resazurin fluorescence | O75874 | AID 602179 | Potency, µM (top dose mostly 76.6 µM), for the others: at the top dose activity change, negative = inhibition, usual class: inhibitors; also: nearly all actives have a fitted effect of over 65% in size
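IDH1-R132H (0.5 ug/mL dispensed) in pH 7.5 Tris buffer was preincubated 30 min with compound, then given a substrate mix of 0.016 mM NADPH and 2 mM alpha-KG for 80 min at room temperature; remaining NADPH was read by diaphorase/resazurin fluorescence.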
GLS inh = blocks human kidney-isoform glutaminase activity. 0.21% of 410,000 active. O94925. GLS enzymatic activity, qHTS titration. Potency, µM (doses to about 45.5 µM), for the others: top-dose activity change, negative = inhibition, hits mostly inhibitors
Target sequence (O94925 whole entry, looked up, canonical isoform): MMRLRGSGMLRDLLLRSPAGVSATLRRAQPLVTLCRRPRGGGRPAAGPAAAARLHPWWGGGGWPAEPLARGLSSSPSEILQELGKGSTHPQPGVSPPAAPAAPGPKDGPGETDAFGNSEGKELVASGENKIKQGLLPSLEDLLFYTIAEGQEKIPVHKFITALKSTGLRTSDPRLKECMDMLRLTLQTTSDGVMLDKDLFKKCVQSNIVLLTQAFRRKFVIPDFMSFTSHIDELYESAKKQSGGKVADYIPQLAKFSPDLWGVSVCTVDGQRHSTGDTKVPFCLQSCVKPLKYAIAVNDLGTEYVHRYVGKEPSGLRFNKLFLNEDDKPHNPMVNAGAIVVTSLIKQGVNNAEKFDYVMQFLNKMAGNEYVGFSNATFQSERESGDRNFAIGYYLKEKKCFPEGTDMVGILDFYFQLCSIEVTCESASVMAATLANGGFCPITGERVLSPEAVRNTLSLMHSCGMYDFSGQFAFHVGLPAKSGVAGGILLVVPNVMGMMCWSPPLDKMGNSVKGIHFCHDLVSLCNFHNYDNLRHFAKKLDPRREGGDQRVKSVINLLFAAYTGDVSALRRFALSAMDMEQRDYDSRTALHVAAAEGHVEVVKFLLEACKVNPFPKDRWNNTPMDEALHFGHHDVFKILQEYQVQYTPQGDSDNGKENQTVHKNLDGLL
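Glutamate formation by hKGA was monitored fluorometrically using coupled glutamate oxidase, HRP and Amplex Red. Substrate was added as 1 mM L-glutamine solution; incubation was 30 min at RT after an initial read.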
Numbers without * were called inactive; u = inconclusive; x = not tested or not shown; [ ] = dose if it differs, or a comment. Most compounds without a hit are left out; they make up all but 1.2% or so of the library. Calls follow the shape of the dose curve; as a rule, active = well fitted curve in the direction sought with a large enough effect; inconclusive = small, poorly fitted or top-dose-only effect, or another doubt; inactive = no such curve, though single readings can be large; an effect the other way counts as inactive or inconclusive. % is scaled to controls: 0 for no effect and ±100 for the full control effect; potency is read from the fitted curve at half-maximal effect.

SMILES	TrxR1 inh	TrxR1 substrate	IDH1 R132H inh	GLS inh
CC(C)(C)C(=O)NCC12C=CC(O1)C1C(=O)N(c3ccccc3)C(=O)C12 (stereo not drawn)	18µM*	1%	-2%	14%
CCN(CC)c1ccc(C(=C2C=CC(=[N+](CC)CC)C=C2)c2ccccc2)cc1	40µM*	-10%	13%	6.3µM*
N#C/C(=C/c1ccc(N2CCCCCC2)o1)c1ccc(F)cc1	5µM*	11%[57.1 µM]	-8%	0%
CN1CCN(C(=O)Cn2ncc3c4ccccc4n(Cc4ccc(F)cc4)c3c2=O)CC1	9%	12%	-6%	2%
COc1ccccc1N(O)C1CC(=O)N(c2ccc(Br)cc2)C1=O (stereo not drawn)	45µM*	-9%	8%	-9%
O=C(COC(=O)c1ccc([N+](=O)[O-])o1)NCc1ccc(F)cc1	u	-5%	-5%	14%
Cc1cc(C)nc(Sc2ncnc(N)c2[N+](=O)[O-])n1	11µM*	6%[57.1 µM]	1%	-16%
CC1(C)CC(=O)c2cc(C(=O)Nc3ccccc3)c(=O)[nH]c2C1	3%	-1%	x	x
O=C(CN1CCN(c2ccccc2O)CC1)NC(=O)NC1CCCC1	17%[57.1 µM]	1%[57.1 µM]	12%	2.8µM*
Cc1ccc(N2C(=O)CCSC23C(=O)N(Cc2ccc(F)cc2)c2ccccc23)cc1 (stereo not drawn)	11%	-6%	u	2%
CCOC(=O)C1CCN(c2c(C(=O)c3ccc(C)cc3)cnc3ccc(F)cc23)CC1	8%	-6%	4%	-1%
Cc1onc(C(=O)Nc2sc3c(c2C#N)CCCC3)c1[N+](=O)[O-]	16µM*	-3%	0%	10%
CCC1(C(=O)OC)NC(c2ccco2)C2C(=O)N(c3ccccc3)C(=O)C21 (stereo not drawn)	u	9%[57.1 µM]	-4%	0%
COC(=O)c1ccccc1S(=O)(=O)N1CCn2cccc2C1C (stereo not drawn)	7%[57.1 µM]	3%[57.1 µM]	-2%	5%
Cc1ccccc1C(=O)Oc1cc(N)n(S(C)(=O)=O)n1	4%[57.1 µM]	1%[57.1 µM]	8%	0%
CCC(=O)N1CCc2cc(S(=O)(=O)NC(Cc3ccccc3)C(=O)Nc3ccccc3C)ccc21 (stereo not drawn)	0%	-4%	6%	1%
CCSc1ncc(Cl)c(C(=O)N(Cc2ccccc2)Cc2ccco2)n1	-24%	-3%	x	-9%
CSC1CCCCC1(O)CSc1nc2ccccc2o1 (stereo not drawn)	6%	2%	10%	13µM*
Nc1cc(=O)nc(SCC(=O)Nc2ccc(F)cc2)n1-c1ccccc1Cl	19%	14%[11.4 µM]	1%	5%
Cc1sc2nc(C3CCCCC3)nc(SCC(=O)N3CC(=O)Nc4ccccc43)c2c1C	4%	3%	2%	0%
COc1ccccc1N1CSC2=C(C#N)C(c3ccc(SC)cc3)CC(=O)N2C1 (stereo not drawn)	13µM*	-5%[57.1 µM]	17%	-24%
Cc1ccc(OCCSc2nc3ccccc3n2CCC(=O)O)cc1C	7%	-3%	-15%	-6%
CC(=O)O/N=C1\C(=O)N(Cc2ccc(C)cc2)c2ccccc21	-72%	-7%	-1%	44%
C=C1C(=O)C=C2CN(C(=O)c3ccccc3)[C@@](Cc3ccc(F)cc3)(C(=O)OC)[C@@H]12	8.9µM*	-4%	1%[38.3 µM]	-2%
CN(C)c1cc(F)c(C=O)cc1F	-2%	-6%	x	x
SMILES	TrxR1 inh	TrxR1 substrate	IDH1 R132H inh	GLS inh
O=c1cc(S(=O)(=O)Cc2ccccc2)[nH]c(=O)[nH]1	-26%	-6%	7%	-19%
CCN(CC)C(=O)c1sc2c(c1C)c(=O)n(Cc1ccccc1)c(=O)n2Cc1cc(C)ccc1C	24%[57.1 µM]	5%[57.1 µM]	-11%	2%
Cc1ccc(/C=[N+](\[O-])c2ccc(N(C)C)cc2)c2nsnc12	22µM*	-14%	21%	u
Cc1ccc(NC(=O)CC(=O)Nc2ccc(C)c(C)c2)cc1C	17%	3%	-6%	-3%
CCCCCCC[n+]1ccc(/C=C/c2c(C)[nH]c3ccccc23)c2ccccc21	-8%	3%	x	x
COc1ccc(-c2cc(C(=O)Nc3c(Cl)cc(Cl)cc3Cl)c3ccccc3n2)cc1OC	79µM*	129%	-1%	2%
O=C(Oc1ccc(-c2cnc3ccccc3n2)cc1)c1cc([N+](=O)[O-])ccc1Cl	11%[57.1 µM]	-5%[57.1 µM]	0%	-3%
CC1(C)Cc2c(sc3ncn(N)c(=N)c23)CO1	-12%	-11%	1%	19%
CCOc1ccc(-c2nc(S(=O)(=O)c3ccccc3)c(N3CCC(C(N)=O)CC3)o2)cc1	45µM*	-6%	0%	-11%
Cc1ccc(C)c(N(C(=O)Cc2cccs2)C(C(=O)NC2CCCC2)c2ccc(C)o2)c1 (stereo not drawn)	2%	3%	-29%	-6%
C/C(CC(=O)Nc1ccc2ccccc2c1)=N\NC(=O)c1ccc(O)c(O)c1	u	-3%[0.0914 µM]	6%	6.3µM*
CC(=O)O[C@H]1[C@@H](O)[C@H](O)[C@H](Oc2c(O)c(C)c3c4c2[C@@H](C)CC[C@@H]4[C@@H](C)C[C@H]3C=C(C)C)O[C@H]1C	17%	-7%	3%	-16%
Cc1nn(-c2ccccc2)c2nc(-c3ccncc3)cc(C(=O)NCc3ccco3)c12	50µM*	1%	-10%	3%
O=S(=O)(Nc1cccc(-c2ccc(N3CCOCC3)nn2)c1)c1ccccc1C(F)(F)F	-5%[57.1 µM]	-5%[57.1 µM]	20%	10%
C=C1NN(CC#N)C(=O)N1c1ccc(OCc2ccccc2)cc1	9%	-1%	x	x
CCc1ccccc1NC(=O)CSc1nc2c(oc3ccccc32)c(=O)n1-c1ccccc1F	28%	9%	-11%	4%
O=C(CCl)Nc1cccc(S(=O)(=O)NC2=NCCC2)c1	28µM*	4%	2%	-3%
CC(C)C[C@@H](CNCC(=O)[C@H](Cc1c[nH]c2ccccc12)NC(=O)c1[nH]cnc1C(=O)N[C@H](CN)CC(C)C)NC(=O)c1nc[nH]c1C(=O)N[C@@H](CC(=O)O)C(=O)O	3%	1%	-5%	8.9µM*
CCc1nnc(NC(=O)CSc2nccn2Cc2ccc(Cl)cc2)s1	-1%[57.1 µM]	-4%[57.1 µM]	x	-4%
COc1cc(/C=C(/C#N)c2nc(-c3cc4ccccc4oc3=O)cs2)ccc1O	2%	5%	x	-2%
COc1ccc(CCNC(=O)CCCn2c(=O)c3ccccc3n(CC(=O)Nc3cccc(C)c3)c2=O)cc1OC	18%	8%	-8%	2%
O=C1c2ccccc2-c2c1cccc2C(=O)N1CCN(C(=O)c2ccco2)CC1	32µM*	9%	0%	3%
Cc1cc(NC(=O)CSc2ncc(C(=O)Nc3ccc(C)c(C)c3)c(=O)n2C)no1	11%[57.1 µM]	1%[57.1 µM]	-3%	4%
CCOC(=O)CNCCC(=O)c1ccc(Br)cc1	0.28µM*	-3%	-1%	5%
Cc1ccc2c(c1)c1c(c(=O)n(Cc3ccccc3)c(=O)n1CC(=O)Nc1ccccc1C)n2C	14%	-4%	19%	5%
Cc1nc(N2CCN(C(=O)c3ccco3)CC2)c(C#N)c2c1CCCC2	12%	22%	16%	-2%
COc1ccccc1/C=C/C(=O)NNC(=O)c1cc(C)oc1C	-16%	1%	3%	4%
CCCCC(=O)c1ccc(O)cc1	5%	4%	-6%	-9%
C/C=C1\COC(C(=O)NCCOCCO)(C(F)(F)F)C=C1C=C1CCCCC1 (stereo not drawn)	1.6µM*	5%	x	x
Cc1cc(NS(=O)(=O)c2ccc(NC(=S)NC(=O)c3ccccc3)cc2)no1	45µM*	-19%	2%	30%
